Data from the supplement of paper PMC11732987, “Enantioselective OTUD7B fragment discovery through chemoproteomics screening and high-throughput optimisation” (Communications Chemistry, 2025).

Experiments:
Assay in all cases: log2 ratio of Biotin-Ahx-Ub-VS probe labelling (fragment/DMSO); higher = less target engagement (more negative = stronger competition), active = hit call of the paper (q ≤ 0.05, log2 ratio ≤ -1)
Conditions in all cases: compound concentration: 200 uM; treatment time: 3 h
[1] = biological target: T1, USP19 (UniProt O94966)
T1 sequence (whole entry): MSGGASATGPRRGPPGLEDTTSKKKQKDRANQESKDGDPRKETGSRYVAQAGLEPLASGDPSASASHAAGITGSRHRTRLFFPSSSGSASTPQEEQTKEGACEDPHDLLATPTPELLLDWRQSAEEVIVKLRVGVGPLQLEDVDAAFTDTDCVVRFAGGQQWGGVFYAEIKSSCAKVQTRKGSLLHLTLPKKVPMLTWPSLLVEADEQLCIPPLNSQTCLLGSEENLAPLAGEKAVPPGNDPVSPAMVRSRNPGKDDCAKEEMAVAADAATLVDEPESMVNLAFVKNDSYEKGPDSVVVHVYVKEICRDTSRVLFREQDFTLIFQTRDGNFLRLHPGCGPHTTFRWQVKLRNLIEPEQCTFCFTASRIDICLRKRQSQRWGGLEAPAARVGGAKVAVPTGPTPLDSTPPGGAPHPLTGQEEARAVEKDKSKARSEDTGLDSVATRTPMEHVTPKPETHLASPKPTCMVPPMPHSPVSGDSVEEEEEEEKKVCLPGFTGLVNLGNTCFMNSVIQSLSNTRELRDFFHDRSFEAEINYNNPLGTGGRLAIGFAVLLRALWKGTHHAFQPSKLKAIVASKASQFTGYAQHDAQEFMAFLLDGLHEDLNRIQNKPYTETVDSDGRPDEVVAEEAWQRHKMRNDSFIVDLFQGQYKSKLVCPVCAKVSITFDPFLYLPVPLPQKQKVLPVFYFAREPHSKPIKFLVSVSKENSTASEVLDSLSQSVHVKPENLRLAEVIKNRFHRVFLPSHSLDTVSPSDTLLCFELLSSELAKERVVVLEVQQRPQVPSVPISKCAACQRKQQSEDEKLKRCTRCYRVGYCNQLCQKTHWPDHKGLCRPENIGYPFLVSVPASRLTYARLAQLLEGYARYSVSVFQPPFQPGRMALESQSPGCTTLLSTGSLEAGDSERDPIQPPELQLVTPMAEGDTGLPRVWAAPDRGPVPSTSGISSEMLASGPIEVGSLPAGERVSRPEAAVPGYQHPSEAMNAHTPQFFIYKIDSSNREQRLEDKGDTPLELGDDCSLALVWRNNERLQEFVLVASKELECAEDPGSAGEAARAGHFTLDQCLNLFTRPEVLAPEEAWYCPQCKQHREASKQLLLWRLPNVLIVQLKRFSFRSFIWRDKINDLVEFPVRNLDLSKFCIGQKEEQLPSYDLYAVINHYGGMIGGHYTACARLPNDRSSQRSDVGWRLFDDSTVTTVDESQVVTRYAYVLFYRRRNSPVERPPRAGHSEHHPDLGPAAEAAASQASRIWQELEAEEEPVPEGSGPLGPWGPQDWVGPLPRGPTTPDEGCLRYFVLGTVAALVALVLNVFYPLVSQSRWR
Outline: (§1)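 HEK293T lysate, 495 µg per sample in Tris/CHAPS/IGEPAL buffer with protease inhibitors, was treated in triplicate with fragment at 200 µM or vehicle for 3 h and then with Biotin-Ahx-Ub-VS at 0.5 µM final for 1 h. Labelled DUBs were NeutrAvidin-enriched, digested with LysC and trypsin, and run by diaPASEF LC-MS/MS. Spectronaut label-free quantities were global-median-normalised, and values are average log2 fragment/vehicle ratios by unpaired t-test on proteins with ≥2 unique peptides.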

[2] = biological target: T2, USP22 (UniProt Q9UPT9)
T2 sequence (whole entry): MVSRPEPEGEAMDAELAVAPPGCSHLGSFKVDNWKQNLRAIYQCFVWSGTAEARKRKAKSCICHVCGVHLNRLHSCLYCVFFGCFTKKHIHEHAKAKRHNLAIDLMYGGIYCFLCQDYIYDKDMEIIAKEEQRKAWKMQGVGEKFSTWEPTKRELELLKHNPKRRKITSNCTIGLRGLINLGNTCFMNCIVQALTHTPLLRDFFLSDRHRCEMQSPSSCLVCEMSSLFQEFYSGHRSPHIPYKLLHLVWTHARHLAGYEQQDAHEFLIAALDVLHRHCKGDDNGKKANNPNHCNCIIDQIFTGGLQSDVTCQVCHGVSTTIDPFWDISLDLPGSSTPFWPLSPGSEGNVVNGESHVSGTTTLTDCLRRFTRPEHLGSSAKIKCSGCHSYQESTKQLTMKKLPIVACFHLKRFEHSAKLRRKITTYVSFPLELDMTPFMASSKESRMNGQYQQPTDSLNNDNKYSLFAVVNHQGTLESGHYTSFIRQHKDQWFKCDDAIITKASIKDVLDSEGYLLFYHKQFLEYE
Outline: as §1

[3] = biological target: USP24 (UniProt Q9UPU5)
Outline: as §1

[4] = biological target: T3, USP25 (UniProt Q9UHP3)
T3 sequence (whole entry): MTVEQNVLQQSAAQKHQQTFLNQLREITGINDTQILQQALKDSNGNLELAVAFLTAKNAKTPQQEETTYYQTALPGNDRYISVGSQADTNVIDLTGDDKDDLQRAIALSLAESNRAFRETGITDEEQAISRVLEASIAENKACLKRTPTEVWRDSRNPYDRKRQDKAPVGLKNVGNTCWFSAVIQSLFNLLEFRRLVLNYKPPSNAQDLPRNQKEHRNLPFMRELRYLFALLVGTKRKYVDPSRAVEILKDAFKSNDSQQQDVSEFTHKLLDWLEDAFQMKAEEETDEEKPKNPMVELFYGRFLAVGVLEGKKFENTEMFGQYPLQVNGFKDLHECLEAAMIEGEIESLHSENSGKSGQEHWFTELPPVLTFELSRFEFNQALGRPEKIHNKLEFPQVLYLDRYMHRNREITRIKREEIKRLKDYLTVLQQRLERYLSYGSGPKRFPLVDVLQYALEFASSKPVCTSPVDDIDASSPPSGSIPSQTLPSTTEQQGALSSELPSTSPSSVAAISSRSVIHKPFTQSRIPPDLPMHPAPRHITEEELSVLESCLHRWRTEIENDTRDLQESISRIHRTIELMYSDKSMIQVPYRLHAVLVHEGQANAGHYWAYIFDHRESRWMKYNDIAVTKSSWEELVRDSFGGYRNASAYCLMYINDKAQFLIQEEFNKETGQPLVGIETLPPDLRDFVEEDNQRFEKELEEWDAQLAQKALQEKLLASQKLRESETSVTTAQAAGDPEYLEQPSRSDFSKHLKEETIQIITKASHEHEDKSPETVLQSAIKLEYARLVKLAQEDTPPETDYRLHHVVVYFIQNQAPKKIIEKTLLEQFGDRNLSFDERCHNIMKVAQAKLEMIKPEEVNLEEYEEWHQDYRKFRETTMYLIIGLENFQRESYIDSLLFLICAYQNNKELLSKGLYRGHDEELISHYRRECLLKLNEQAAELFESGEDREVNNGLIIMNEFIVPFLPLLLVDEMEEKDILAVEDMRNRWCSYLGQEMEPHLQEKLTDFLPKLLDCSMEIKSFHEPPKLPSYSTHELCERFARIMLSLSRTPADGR
Outline: as §1

[5] = biological target: T4, USP28 (UniProt Q96RU2)
T4 sequence (whole entry): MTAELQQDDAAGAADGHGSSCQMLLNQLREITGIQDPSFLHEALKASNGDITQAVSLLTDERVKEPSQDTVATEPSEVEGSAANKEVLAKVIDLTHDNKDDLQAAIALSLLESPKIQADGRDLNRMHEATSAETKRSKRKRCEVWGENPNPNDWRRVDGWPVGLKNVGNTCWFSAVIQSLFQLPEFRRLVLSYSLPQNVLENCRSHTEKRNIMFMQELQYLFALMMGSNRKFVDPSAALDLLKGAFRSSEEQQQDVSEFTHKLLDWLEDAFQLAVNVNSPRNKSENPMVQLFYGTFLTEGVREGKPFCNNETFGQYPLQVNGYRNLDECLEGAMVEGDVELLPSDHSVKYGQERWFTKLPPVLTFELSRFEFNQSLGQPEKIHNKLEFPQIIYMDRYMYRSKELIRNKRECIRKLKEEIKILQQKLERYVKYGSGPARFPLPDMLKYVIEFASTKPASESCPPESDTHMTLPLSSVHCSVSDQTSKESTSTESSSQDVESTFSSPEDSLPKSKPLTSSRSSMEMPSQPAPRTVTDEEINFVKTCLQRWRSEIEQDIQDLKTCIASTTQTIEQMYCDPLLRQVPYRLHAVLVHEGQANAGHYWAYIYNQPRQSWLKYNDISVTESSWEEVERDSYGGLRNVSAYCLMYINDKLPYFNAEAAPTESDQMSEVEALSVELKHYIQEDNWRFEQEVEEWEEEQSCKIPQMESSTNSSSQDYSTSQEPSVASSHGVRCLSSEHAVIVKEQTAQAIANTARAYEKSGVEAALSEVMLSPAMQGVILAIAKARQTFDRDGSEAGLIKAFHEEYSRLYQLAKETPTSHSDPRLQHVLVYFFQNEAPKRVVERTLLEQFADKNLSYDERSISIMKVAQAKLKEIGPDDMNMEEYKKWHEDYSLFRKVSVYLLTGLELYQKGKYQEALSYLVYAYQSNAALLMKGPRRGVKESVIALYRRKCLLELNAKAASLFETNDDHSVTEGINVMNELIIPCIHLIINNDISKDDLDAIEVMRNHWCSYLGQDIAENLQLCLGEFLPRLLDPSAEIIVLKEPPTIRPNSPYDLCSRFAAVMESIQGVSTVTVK
Outline: as §1

Measured: log2 ratio of Biotin-Ahx-Ub-VS probe labelling

USP24, sequence (Q9UPU5 whole entry): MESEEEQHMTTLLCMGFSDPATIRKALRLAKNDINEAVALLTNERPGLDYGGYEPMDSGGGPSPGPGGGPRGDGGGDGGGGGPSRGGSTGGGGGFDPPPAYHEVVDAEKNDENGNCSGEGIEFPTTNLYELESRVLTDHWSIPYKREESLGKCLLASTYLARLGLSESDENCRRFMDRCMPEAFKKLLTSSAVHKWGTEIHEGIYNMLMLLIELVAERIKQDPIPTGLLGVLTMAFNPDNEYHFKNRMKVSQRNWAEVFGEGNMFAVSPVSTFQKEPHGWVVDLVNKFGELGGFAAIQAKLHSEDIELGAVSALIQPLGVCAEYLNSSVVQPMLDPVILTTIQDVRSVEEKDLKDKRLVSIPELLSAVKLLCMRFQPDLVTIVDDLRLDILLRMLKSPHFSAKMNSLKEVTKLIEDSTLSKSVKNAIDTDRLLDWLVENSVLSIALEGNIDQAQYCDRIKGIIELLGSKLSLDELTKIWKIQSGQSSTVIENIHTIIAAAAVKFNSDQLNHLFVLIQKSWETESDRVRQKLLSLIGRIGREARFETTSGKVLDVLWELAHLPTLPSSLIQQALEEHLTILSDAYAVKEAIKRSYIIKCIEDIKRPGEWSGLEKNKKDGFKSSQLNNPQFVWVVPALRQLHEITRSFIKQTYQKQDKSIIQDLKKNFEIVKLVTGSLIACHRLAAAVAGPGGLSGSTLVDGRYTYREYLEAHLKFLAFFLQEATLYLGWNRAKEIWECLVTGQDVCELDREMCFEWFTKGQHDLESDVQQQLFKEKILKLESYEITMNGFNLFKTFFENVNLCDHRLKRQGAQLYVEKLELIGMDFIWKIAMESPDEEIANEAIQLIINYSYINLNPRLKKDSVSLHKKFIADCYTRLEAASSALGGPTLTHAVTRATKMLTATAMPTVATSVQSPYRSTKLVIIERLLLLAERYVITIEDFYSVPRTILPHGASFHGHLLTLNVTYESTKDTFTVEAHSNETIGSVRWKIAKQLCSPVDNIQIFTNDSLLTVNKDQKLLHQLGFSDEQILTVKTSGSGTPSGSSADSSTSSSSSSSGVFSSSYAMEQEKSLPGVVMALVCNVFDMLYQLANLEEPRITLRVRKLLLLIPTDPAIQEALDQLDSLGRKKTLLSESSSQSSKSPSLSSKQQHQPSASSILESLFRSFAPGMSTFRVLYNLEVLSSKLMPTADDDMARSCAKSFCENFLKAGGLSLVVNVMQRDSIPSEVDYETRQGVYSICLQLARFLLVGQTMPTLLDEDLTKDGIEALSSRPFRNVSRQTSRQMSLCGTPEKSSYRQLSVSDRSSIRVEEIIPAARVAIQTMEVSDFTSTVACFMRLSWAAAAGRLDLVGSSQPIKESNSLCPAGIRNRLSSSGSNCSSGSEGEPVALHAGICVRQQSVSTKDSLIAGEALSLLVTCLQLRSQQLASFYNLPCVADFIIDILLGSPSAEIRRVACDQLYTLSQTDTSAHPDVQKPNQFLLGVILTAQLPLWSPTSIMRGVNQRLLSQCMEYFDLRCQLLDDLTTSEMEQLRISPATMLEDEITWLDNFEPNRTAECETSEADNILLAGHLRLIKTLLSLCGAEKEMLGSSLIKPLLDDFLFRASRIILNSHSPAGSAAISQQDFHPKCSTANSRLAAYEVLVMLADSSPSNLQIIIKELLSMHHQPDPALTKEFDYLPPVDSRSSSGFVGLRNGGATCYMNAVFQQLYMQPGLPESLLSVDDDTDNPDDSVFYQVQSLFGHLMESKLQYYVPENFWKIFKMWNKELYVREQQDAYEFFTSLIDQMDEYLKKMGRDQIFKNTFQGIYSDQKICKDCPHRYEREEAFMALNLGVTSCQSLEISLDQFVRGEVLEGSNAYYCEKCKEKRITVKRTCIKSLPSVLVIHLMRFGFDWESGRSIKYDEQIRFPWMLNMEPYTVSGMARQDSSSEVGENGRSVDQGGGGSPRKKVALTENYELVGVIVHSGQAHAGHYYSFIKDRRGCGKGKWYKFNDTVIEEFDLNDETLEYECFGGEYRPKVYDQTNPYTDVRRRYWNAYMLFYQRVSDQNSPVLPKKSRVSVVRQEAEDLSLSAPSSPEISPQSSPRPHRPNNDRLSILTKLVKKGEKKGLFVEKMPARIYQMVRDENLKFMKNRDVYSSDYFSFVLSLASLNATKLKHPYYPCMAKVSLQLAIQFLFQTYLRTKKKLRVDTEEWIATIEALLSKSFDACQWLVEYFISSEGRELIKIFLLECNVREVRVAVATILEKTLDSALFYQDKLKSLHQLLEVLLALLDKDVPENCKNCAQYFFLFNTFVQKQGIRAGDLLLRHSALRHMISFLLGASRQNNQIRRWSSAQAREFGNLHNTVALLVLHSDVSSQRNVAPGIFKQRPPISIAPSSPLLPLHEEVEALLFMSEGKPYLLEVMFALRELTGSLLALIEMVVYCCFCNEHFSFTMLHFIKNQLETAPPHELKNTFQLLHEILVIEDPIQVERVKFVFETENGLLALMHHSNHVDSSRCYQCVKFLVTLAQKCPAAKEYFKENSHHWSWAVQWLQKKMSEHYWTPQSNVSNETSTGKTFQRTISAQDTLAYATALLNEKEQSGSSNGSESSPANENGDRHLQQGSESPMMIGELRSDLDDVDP

C#Cc1cccc(NC(=O)CCl)c1
inactive: [1] -0.38 | [2] -0.379 | [3] -0.837 | [4] -0.804 | [5] -0.906
